{"source": "the supplement of paper PMC12282887", "assay_in_all_cases": "promoter activity interaction Z-score (Lux/OD deviation from empty-vector control); higher = stronger promoter induction by the compound", "key": {"[1]": {"system": "E. coli BW25113 acrABp lux reporter", "in_short": "(§1)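 Wild-type E. coli BW25113 and three single-gene deletion strains, each carrying a low-copy luxCDABE promoter reporter, were grown at 37°C in 40 µl LB Lennox per well of a 384-well plate. Every compound was applied at four 1:2 dilutions in biological duplicates, and OD600 and luminescence were read every 30 min for 12 h. Integration covered 0–8 h for wild type and 1–9 h for deletion strains, and wells under 10% of the median growth value were removed. Scores are Z-transformed residuals of growth-normalised luminescence fitted against a control.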"}, "[2]": {"system": "E. coli BW25113 micFp lux reporter", "in_short": "as §1"}, "[3]": {"system": "E. coli BW25113 ompFp lux reporter", "in_short": "as §1"}, "[4]": {"system": "E. coli BW25113 robp lux reporter", "in_short": "as §1"}, "[5]": {"system": "E. coli BW25113 soxSp lux reporter", "in_short": "as §1"}, "[6]": {"system": "E. coli BW25113 tolCp lux reporter", "in_short": "as §1"}, "[7]": {"conditions": "19 µg/ml, genetic background: wild type"}, "[8]": {"conditions": "19 µg/ml, genetic background: ΔmarA"}, "[9]": {"conditions": "19 µg/ml, genetic background: Δrob"}, "[10]": {"conditions": "19 µg/ml, genetic background: ΔsoxS"}, "[11]": {"conditions": "38 µg/ml, genetic background: wild type"}, "[12]": {"conditions": "38 µg/ml, genetic background: ΔmarA"}, "[13]": {"conditions": "38 µg/ml, genetic background: Δrob"}, "[14]": {"conditions": "38 µg/ml, genetic background: ΔsoxS"}, "[15]": {"conditions": "76.1 µg/ml, genetic background: wild type"}, "[16]": {"conditions": "76.1 µg/ml, genetic background: ΔmarA"}, "[17]": {"conditions": "76.1 µg/ml, genetic background: Δrob"}, "[18]": {"conditions": "76.1 µg/ml, genetic background: ΔsoxS"}, "[19]": {"conditions": "152.1 µg/ml, genetic background: wild type"}, "[20]": {"conditions": "152.1 µg/ml, genetic background: ΔmarA"}, "[21]": {"conditions": "152.1 µg/ml, genetic background: Δrob"}, "[22]": {"conditions": "152.1 µg/ml, genetic background: ΔsoxS"}}, "note": "± gives the standard deviation of the averaged measurements."}
{"smiles": "COc1cc(C=O)ccc1O", "note": "[Vanillin]", "values": [{"measurement": "promoter activity interaction Z-score", "setting": "[1]; [7]", "result": "-0.0924 ± 0.22"}, {"measurement": "promoter activity interaction Z-score", "setting": "[1]; [8]", "result": "-1.01 ± 0.36"}, {"measurement": "promoter activity interaction Z-score", "setting": "[1]; [9]", "result": "-0.237 ± 0.036"}, {"measurement": "promoter activity interaction Z-score", "setting": "[1]; [10]", "result": "-0.38 ± 0.04"}, {"measurement": "promoter activity interaction Z-score", "setting": "[1]; [11]", "result": "-0.3 ± 0.17"}, {"measurement": "promoter activity interaction Z-score", "setting": "[1]; [12]", "result": "0.134 ± 0.85"}, {"measurement": "promoter activity interaction Z-score", "setting": "[1]; [13]", "result": "-0.312 ± 0.14"}, {"measurement": "promoter activity interaction Z-score", "setting": "[1]; [14]", "result": "-0.79 ± 0.35"}, {"measurement": "promoter activity interaction Z-score", "setting": "[1]; [15]", "result": "-0.108 ± 0.02"}, {"measurement": "promoter activity interaction Z-score", "setting": "[1]; [16]", "result": "-0.501 ± 0.51"}, {"measurement": "promoter activity interaction Z-score", "setting": "[1]; [17]", "result": "-0.406 ± 0.017"}, {"measurement": "promoter activity interaction Z-score", "setting": "[1]; [18]", "result": "-0.409 ± 0.11"}, {"measurement": "promoter activity interaction Z-score", "setting": "[1]; [19]", "result": "0.0819 ± 0.4"}, {"measurement": "promoter activity interaction Z-score", "setting": "[1]; [20]", "result": "-0.204 ± 0.85"}, {"measurement": "promoter activity interaction Z-score", "setting": "[1]; [21]", "result": "-0.28 ± 0.056"}, {"measurement": "promoter activity interaction Z-score", "setting": "[1]; [22]", "result": "-0.339 ± 0.24"}, {"measurement": "promoter activity interaction Z-score", "setting": "[2]; [7]", "result": "0.414 ± 0.3"}, {"measurement": "promoter activity interaction Z-score", "setting": "[2]; [8]", "result": "0.0708 ± 0.21"}, {"measurement": "promoter activity interaction Z-score", "setting": "[2]; [9]", "result": "0.348 ± 0.34"}, {"measurement": "promoter activity interaction Z-score", "setting": "[2]; [10]", "result": "0.261 ± 0.29"}, {"measurement": "promoter activity interaction Z-score", "setting": "[2]; [11]", "result": "0.827 ± 0.47"}, {"measurement": "promoter activity interaction Z-score", "setting": "[2]; [12]", "result": "0.117 ± 0.12"}, {"measurement": "promoter activity interaction Z-score", "setting": "[2]; [13]", "result": "0.608 ± 0.26"}, {"measurement": "promoter activity interaction Z-score", "setting": "[2]; [14]", "result": "0.255 ± 0.57"}, {"measurement": "promoter activity interaction Z-score", "setting": "[2]; [15]", "result": "1.55 ± 0.57"}, {"measurement": "promoter activity interaction Z-score", "setting": "[2]; [16]", "result": "0.0617 ± 0.059"}, {"measurement": "promoter activity interaction Z-score", "setting": "[2]; [17]", "result": "0.54 ± 0.19"}, {"measurement": "promoter activity interaction Z-score", "setting": "[2]; [18]", "result": "0.822 ± 0.14"}, {"measurement": "promoter activity interaction Z-score", "setting": "[2]; [19]", "result": "1.67 ± 0.3"}, {"measurement": "promoter activity interaction Z-score", "setting": "[2]; [20]", "result": "0.484 ± 0.14"}, {"measurement": "promoter activity interaction Z-score", "setting": "[2]; [21]", "result": "1.27 ± 0.44"}, {"measurement": "promoter activity interaction Z-score", "setting": "[2]; [22]", "result": "1.36 ± 0.11"}, {"measurement": "promoter activity interaction Z-score", "setting": "[3]; [7]", "result": "-0.994 ± 0.24"}, {"measurement": "promoter activity interaction Z-score", "setting": "[3]; [8]", "result": "-1.33 ± 0.62"}, {"measurement": "promoter activity interaction Z-score", "setting": "[3]; [9]", "result": "-1.05 ± 0.28"}, {"measurement": "promoter activity interaction Z-score", "setting": "[3]; [10]", "result": "-0.69 ± 0.026"}, {"measurement": "promoter activity interaction Z-score", "setting": "[3]; [11]", "result": "-0.89 ± 0.22"}, {"measurement": "promoter activity interaction Z-score", "setting": "[3]; [12]", "result": "-1.03 ± 0.49"}, {"measurement": "promoter activity interaction Z-score", "setting": "[3]; [13]", "result": "-0.857 ± 0.061"}, {"measurement": "promoter activity interaction Z-score", "setting": "[3]; [14]", "result": "-0.75 ± 0.044"}, {"measurement": "promoter activity interaction Z-score", "setting": "[3]; [15]", "result": "-0.551 ± 0.35"}, {"measurement": "promoter activity interaction Z-score", "setting": "[3]; [16]", "result": "-1.2 ± 0.46"}, {"measurement": "promoter activity interaction Z-score", "setting": "[3]; [17]", "result": "-0.873 ± 0.084"}, {"measurement": "promoter activity interaction Z-score", "setting": "[3]; [18]", "result": "-0.372 ± 0.057"}, {"measurement": "promoter activity interaction Z-score", "setting": "[3]; [19]", "result": "-0.504 ± 0.27"}, {"measurement": "promoter activity interaction Z-score", "setting": "[3]; [20]", "result": "-0.917 ± 0.56"}, {"measurement": "promoter activity interaction Z-score", "setting": "[3]; [21]", "result": "-0.507 ± 0.057"}, {"measurement": "promoter activity interaction Z-score", "setting": "[3]; [22]", "result": "0.0107 ± 0.52"}, {"measurement": "promoter activity interaction Z-score", "setting": "[4]; [7]", "result": "-0.0267 ± 0.12"}, {"measurement": "promoter activity interaction Z-score", "setting": "[4]; [8]", "result": "-0.748 ± 0.21"}, {"measurement": "promoter activity interaction Z-score", "setting": "[4]; [9]", "result": "-0.428 ± 0.024"}, {"measurement": "promoter activity interaction Z-score", "setting": "[4]; [10]", "result": "-0.184 ± 0.93"}, {"measurement": "promoter activity interaction Z-score", "setting": "[4]; [11]", "result": "-0.354 ± 0.066"}, {"measurement": "promoter activity interaction Z-score", "setting": "[4]; [12]", "result": "0.11 ± 0.23"}, {"measurement": "promoter activity interaction Z-score", "setting": "[4]; [13]", "result": "-0.287 ± 0.54"}, {"measurement": "promoter activity interaction Z-score", "setting": "[4]; [14]", "result": "-0.138 ± 0.42"}, {"measurement": "promoter activity interaction Z-score", "setting": "[4]; [15]", "result": "-0.265 ± 0.18"}, {"measurement": "promoter activity interaction Z-score", "setting": "[4]; [16]", "result": "-0.307 ± 0.11"}, {"measurement": "promoter activity interaction Z-score", "setting": "[4]; [17]", "result": "-0.399 ± 0.16"}, {"measurement": "promoter activity interaction Z-score", "setting": "[4]; [18]", "result": "-0.0986 ± 0.36"}, {"measurement": "promoter activity interaction Z-score", "setting": "[4]; [19]", "result": "0.841 ± 1.6"}, {"measurement": "promoter activity interaction Z-score", "setting": "[4]; [20]", "result": "0.111 ± 0.07"}, {"measurement": "promoter activity interaction Z-score", "setting": "[4]; [21]", "result": "-0.463 ± 0.3"}, {"measurement": "promoter activity interaction Z-score", "setting": "[4]; [22]", "result": "0.223 ± 0.32"}, {"measurement": "promoter activity interaction Z-score", "setting": "[5]; [7]", "result": "-0.29 ± 0.1"}, {"measurement": "promoter activity interaction Z-score", "setting": "[5]; [8]", "result": "-0.185 ± 0.056"}, {"measurement": "promoter activity interaction Z-score", "setting": "[5]; [9]", "result": "0.0115 ± 0.23"}, {"measurement": "promoter activity interaction Z-score", "setting": "[5]; [10]", "result": "-0.409 ± 0.11"}, {"measurement": "promoter activity interaction Z-score", "setting": "[5]; [11]", "result": "-0.279 ± 0.037"}, {"measurement": "promoter activity interaction Z-score", "setting": "[5]; [12]", "result": "-0.201 ± 0.018"}, {"measurement": "promoter activity interaction Z-score", "setting": "[5]; [13]", "result": "0.0294 ± 0.17"}, {"measurement": "promoter activity interaction Z-score", "setting": "[5]; [14]", "result": "-0.314 ± 0.082"}, {"measurement": "promoter activity interaction Z-score", "setting": "[5]; [15]", "result": "-0.117 ± 0.062"}, {"measurement": "promoter activity interaction Z-score", "setting": "[5]; [16]", "result": "-0.32 ± 0.06"}, {"measurement": "promoter activity interaction Z-score", "setting": "[5]; [17]", "result": "-0.186 ± 0.072"}, {"measurement": "promoter activity interaction Z-score", "setting": "[5]; [18]", "result": "-0.321 ± 0.11"}, {"measurement": "promoter activity interaction Z-score", "setting": "[5]; [19]", "result": "-0.196 ± 0.03"}, {"measurement": "promoter activity interaction Z-score", "setting": "[5]; [20]", "result": "-0.205 ± 0.12"}, {"measurement": "promoter activity interaction Z-score", "setting": "[5]; [21]", "result": "-0.225 ± 0.11"}, {"measurement": "promoter activity interaction Z-score", "setting": "[5]; [22]", "result": "-0.367 ± 0.18"}, {"measurement": "promoter activity interaction Z-score", "setting": "[6]; [7]", "result": "0.0479 ± 0.73"}, {"measurement": "promoter activity interaction Z-score", "setting": "[6]; [8]", "result": "-0.119 ± 0.31"}, {"measurement": "promoter activity interaction Z-score", "setting": "[6]; [9]", "result": "0.58 ± 0.34"}, {"measurement": "promoter activity interaction Z-score", "setting": "[6]; [10]", "result": "0.597 ± 0.78"}, {"measurement": "promoter activity interaction Z-score", "setting": "[6]; [11]", "result": "0.657 ± 0.53"}, {"measurement": "promoter activity interaction Z-score", "setting": "[6]; [12]", "result": "0.25 ± 0.54"}, {"measurement": "promoter activity interaction Z-score", "setting": "[6]; [13]", "result": "0.749 ± 0.62"}, {"measurement": "promoter activity interaction Z-score", "setting": "[6]; [14]", "result": "-0.627 ± 0.44"}, {"measurement": "promoter activity interaction Z-score", "setting": "[6]; [15]", "result": "0.993 ± 0.047"}, {"measurement": "promoter activity interaction Z-score", "setting": "[6]; [16]", "result": "-0.352 ± 0.71"}, {"measurement": "promoter activity interaction Z-score", "setting": "[6]; [17]", "result": "-0.533 ± 0.45"}, {"measurement": "promoter activity interaction Z-score", "setting": "[6]; [18]", "result": "0.305 ± 0.97"}, {"measurement": "promoter activity interaction Z-score", "setting": "[6]; [19]", "result": "-0.199 ± 0.18"}, {"measurement": "promoter activity interaction Z-score", "setting": "[6]; [20]", "result": "-0.469 ± 1"}, {"measurement": "promoter activity interaction Z-score", "setting": "[6]; [21]", "result": "0.503 ± 0.78"}, {"measurement": "promoter activity interaction Z-score", "setting": "[6]; [22]", "result": "1.07 ± 1.8"}]}
